Screens: PubChem BioAssay, Sanford-Burnham Center for Chemical Genomics
The list is not random: actives were taken first. Their share in the collection is about 31%.
CYP2C19 act: increases human CYP2C19 enzyme activity. P33261. recombinant CYP2C19, luciferin-H EGE luminescence; active compounds read high; 0 = fully inhibited enzyme, 1 = untreated enzyme. 96,000 tested, under 10 active. activation factor at 5 µM;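 active = activation factor of at least 2 at 5 µM in the primary screen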
Target sequence (P33261 whole entry, looked up): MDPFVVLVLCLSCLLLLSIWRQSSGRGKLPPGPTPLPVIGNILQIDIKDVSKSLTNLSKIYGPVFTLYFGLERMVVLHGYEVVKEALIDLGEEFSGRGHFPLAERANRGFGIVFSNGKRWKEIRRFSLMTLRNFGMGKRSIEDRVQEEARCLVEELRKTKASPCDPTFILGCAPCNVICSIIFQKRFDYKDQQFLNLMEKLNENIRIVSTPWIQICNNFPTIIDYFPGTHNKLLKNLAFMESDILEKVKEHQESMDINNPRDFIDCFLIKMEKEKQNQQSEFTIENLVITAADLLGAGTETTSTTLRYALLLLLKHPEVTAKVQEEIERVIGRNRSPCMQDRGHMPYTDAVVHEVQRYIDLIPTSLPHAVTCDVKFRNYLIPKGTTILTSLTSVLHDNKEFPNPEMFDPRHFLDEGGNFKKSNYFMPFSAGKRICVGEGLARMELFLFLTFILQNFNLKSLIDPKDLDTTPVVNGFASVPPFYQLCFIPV
PLAP act: activates human placental alkaline phosphatase. 96,000 tested, 1.2% active. activation fold at 20 µM. P05187. purified PLAP enzyme, luminescent substrate read-out; active compounds read high. AID 696; in the data active = activation fold above about 2
CYP2C9 act: activators of human CYP2C9; P11712; recombinant CYP2C9, luciferin-H conversion, luminescence; active compounds read high; factor 1 = untreated enzyme, 0 = blocked; activation factor at 5 µM; 96,000 tested, 1.4% active;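 active = activation factor of 2 or more for CYP2C9 at a 5 µM dose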
CYP2C19 inh: blocks human cytochrome P450 2C19; P33261; CYP2C19 Supersomes, luciferin-H EGE luminescence, 30 min; inhibition, % at 5 µM; 96,000 tested, 21% active; AID 778;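 active = CYP2C19 inhibition above a set limit at 5 µM in the primary screen, cut at about 50% in these data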
CYP2C9 inh: human CYP2C9 inhibition; P11712; CYP2C9 Supersomes, luciferin-H conversion, luminescence; inhibition, % at 5 µM; 96,000 tested, 20% active;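 active = blocking of liver enzyme CYP2C9 beyond about 50% at 5 µM, limit read from the data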
Each line names hits and unclear results; the compound was inactive in the other large screens.

C=CC[n+]1c(-c2ccc(OC)c(OC)c2)csc1NNC(=O)Nc1ccccc1	none
CC(C)C(=O)N(Cc1ccccc1)c1ccccn1	none
CCOC(=O)c1c(NC(=O)c2c(C)noc2C)sc2c1CCCCC2	none
CC1(C)Cc2nc(N3CCOCC3)c(C#N)cc2CO1	none
Cc1cc(/C=C(\C#N)C(=O)NCc2cccs2)c(C)n1-c1ccccc1F	none
O=C(CCn1c(=O)oc2ccccc21)Nc1nc2ccccc2s1	CYP2C19 inh 52, CYP2C9 inh 59
CCOC(=O)N1CCN(CC(=O)Nc2ccc(Oc3ccccc3)cc2)CC1	none
c1ccc(-c2csc(-n3cnnn3)n2)cc1	CYP2C19 inh 62
COc1ccccc1NC(=O)CCC(=O)Nc1nnc(C(F)(F)F)s1	CYP2C9 inh 72
COc1ccc(S(=O)(=O)Nc2ccccc2SC)cc1C	CYP2C9 act 2, CYP2C19 inh 99
COC(=O)c1ccc(/C=N/OCC(=O)NC2CCCC(C)C2C)cc1 (stereo not given)	none
COc1cccc(NC(=O)c2cccc(OC)c2OC)c1	CYP2C19 inh 81.0
CCOC(=O)C1=C(C)OC(N)=C(C(=O)OCC)C1c1ccncc1 (stereo not given)	CYP2C19 inh 93, CYP2C9 inh 99
O=C(O)c1ccc(OCC(O)Cn2cnc3ccccc32)cc1 (stereo not given)	none
CCOc1cc2c(cc1C(C)(C)C)NC(=O)CS2	none
CCCCNC(=O)c1onc(CSc2cccc(Cl)c2)c1C(=O)O	CYP2C9 inh 84.2
COc1ccnc(NCc2cccc(C(F)(F)F)c2)c1C#N	CYP2C19 inh 54
O=C(c1csc2c1CCCC2)N1CCN(c2ccccc2)CC1	CYP2C9 act 2
CC(=O)N1CCC2(CC1)C(C#N)=C(N)Oc1n[nH]c(C)c12	none
COCCNC(=O)CSc1nc2ccccc2c(=O)n1-c1cccc(OC)c1	CYP2C19 inh 82.4, CYP2C9 inh 65.3
CCOC(=O)C1Cc2ccccc2C(=O)O1 (stereo not given)	none
O=C(CCSc1ccc(Cl)c(Cl)c1)NC12CC3CC(CC(C3)C1)C2	none
CC1(C)CC(O)(CCNCc2ccc3c(c2)OCO3)CCO1 (stereo not given)	none
O=C1CSC(=S)N1c1cccnc1	none
COC(=O)c1nc(NC(=O)C(C)C)n[nH]1	none
O=C(CN1CCOCC1)Nc1ccc(-c2nc3ccccc3[nH]2)cc1	none
CC(O)(C#CCN1CCOCC1)c1ccccc1 (stereo not given)	none
Cc1ccnc(NS(=O)(=O)c2ccc(CC(C)C)cc2)c1	CYP2C19 inh 72
CC(OC(=O)CN(C)S(=O)(=O)c1ccc(Cl)cc1)C(=O)Nc1ccc(N2CCOCC2)cc1 (stereo not given)	none
CC1CCN(S(=O)(=O)c2ccc(S(=O)(=O)N3CCN4CCCC4C3)cc2)CC1 (stereo not given)	none
COc1ccc(C(c2nnnn2Cc2cccs2)N2CCN(c3ccccc3F)CC2)cc1 (stereo not given)	CYP2C19 inh 92, CYP2C9 inh 90
COc1ccc(Cl)cc1NC(=O)Cn1cccc1	CYP2C9 act 2.8
Cc1ccc(C(=O)CSc2nnc(CNc3ccc(C)cc3C)o2)cc1	none
CC(CCc1ccccc1)NC(=O)CSc1nccc(=O)[nH]1 (stereo not given)	none
COc1ccc[nH]c1=O	CYP2C19 inh 81
CC1CCN(C2=NC(=O)/C(=C/c3cn(-c4ccccc4)nc3-c3cccc(S(=O)(=O)N(C)C)c3)S2)CC1	CYP2C9 inh 56
Cc1cc(=O)oc(C)c1C(=O)NCCN1CCOCC1	none
CC(c1nnc(SCC(=O)N2CCc3ccccc32)n1-c1ccc(Cl)cc1)N(C)C (stereo not given)	CYP2C19 inh 61.1
CCC(C)(C(=O)NC1CCCCC1)N(C)C(=O)c1ccccn1 (stereo not given)	none
O=C(CSc1nnc2scc(-c3ccccc3)n12)N1CCN(Cc2ccccc2)CC1	none
Cc1ccc(Cl)cc1N1CCN(C(=O)c2ccc(CN3CCOCC3)cc2)CC1	CYP2C19 inh 60, CYP2C9 inh 67
CCOC(=O)c1nn(-c2ccc(Cl)cc2)c2nc(Nc3ccccc3)cc(=O)n12	none
COc1cc2c(cc1NC(=O)COC(=O)C1CC(=O)N(Cc3ccco3)C1)oc1ccccc12 (stereo not given)	CYP2C9 inh 58.9
CCOc1nc2c(c(=O)n(C)c(=O)n2C)n1Cc1ccccc1Cl	none
CCc1ccc(N2CC(C(=O)Nc3cc(C)ccc3F)CC2=O)cc1 (stereo not given)	CYP2C19 inh 86, CYP2C9 inh 91
O=c1c2ccccc2c(C=NCCO)c(O)n1-c1ccccc1	none
Cc1ccc(N2C(=O)CC(c3ccsc3)C3=C2CC(C)(C)CC3=O)cc1 (stereo not given)	none
O=C(NCC1CCCO1)C1CC(c2ccc(Cl)c(Cl)c2)=NO1 (stereo not given)	CYP2C9 act 2.5
COc1cc(OC)cc(-c2nnc(SCC(=O)N(C(C)C)C(C)C)o2)c1	CYP2C9 act 2.3, CYP2C19 inh 72
CCCSc1nc(C)nc2c1c(=O)n(C)c(=O)n2C	none
O=C(CSCCO)Nc1nccs1	none
CCC(Sc1nnc2c3ccccc3n(CC)c2n1)C(=O)Nc1sc2c(c1C#N)CCCC2 (stereo not given)	CYP2C9 inh 52
COc1ccccc1CNC(=O)c1ccc(CNc2c(N3CCCC3)c(=O)c2=O)cc1	none
Cc1ccccc1NC(=O)c1ccc(-n2cncn2)nc1	CYP2C19 inh 98.8, CYP2C9 inh 84.9
COc1ccc(Nc2nc(-c3sc(NC(C)=O)nc3C)cs2)cc1	CYP2C19 inh 82, CYP2C9 inh 81
CCC(CO)NCc1ccc2c(c1)n(C)c(=O)n2C (stereo not given)	none
Cc1nnc(SCC(=O)Nc2ccc(Br)cn2)[nH]c1=O	none
Cn1c(SCC(=O)NC(=O)NCc2ccco2)nnc1C(F)(F)F	none
Cn1c(C(=O)OC(C(=O)NC2CCCCC2)c2cccnc2)cc2sccc21 (stereo not given)	CYP2C19 inh 95.9, CYP2C9 inh 74.4
Cc1ccc(C)c(NS(=O)(=O)c2cc(C(=O)Nc3ccccc3-c3ccccc3)ccc2Cl)c1	CYP2C19 inh 79.3, CYP2C9 inh 69.7
CCCCNC(=O)CSc1nc2ccccc2c(=O)n1Cc1ccc2c(c1)OCO2	CYP2C19 inh 83.6
CC(=O)C1C(c2ccco2)c2c(noc2C)CC1(C)O (stereo not given)	none
O=C(Cc1cccs1)Nn1c(Cc2cccs2)nc2ccccc2c1=O	CYP2C9 inh 71.8
CCn1c2ccccc2c2cc(NC(=O)c3cccc(OC)c3)ccc21	none
Cc1cccc(C(=O)n2c(=S)nc3ccccn32)c1	none
